Assay results reported in PubChem BioAssay AID743445 (Broad Institute, 2014).
Out of some 310,000 compounds screened, about 1,700 (0.55%) were called active. Cut-off read from the data, not from the text of the source: active = inhibition above about 50%; inactive = the rest. Many of the other results were omitted from the sample, so actives are more common in it than they were.

Each compound was assayed against Histone-lysine N-methyltransferase NSD2 (Homo sapiens) (UniProt O96028) (assay: NSD2 histone methyltransferase inhibitors, primary screen, biochemical, AlphaScreen, single concentration, set 2 (AID 743445)). Settings: NSD2 peptide methylation, 120 min, at 12.5 µM, active compounds read high.
Chain of Histone-lysine N-methyltransferase NSD2 (Homo sapiens) (O96028 whole entry, looked up): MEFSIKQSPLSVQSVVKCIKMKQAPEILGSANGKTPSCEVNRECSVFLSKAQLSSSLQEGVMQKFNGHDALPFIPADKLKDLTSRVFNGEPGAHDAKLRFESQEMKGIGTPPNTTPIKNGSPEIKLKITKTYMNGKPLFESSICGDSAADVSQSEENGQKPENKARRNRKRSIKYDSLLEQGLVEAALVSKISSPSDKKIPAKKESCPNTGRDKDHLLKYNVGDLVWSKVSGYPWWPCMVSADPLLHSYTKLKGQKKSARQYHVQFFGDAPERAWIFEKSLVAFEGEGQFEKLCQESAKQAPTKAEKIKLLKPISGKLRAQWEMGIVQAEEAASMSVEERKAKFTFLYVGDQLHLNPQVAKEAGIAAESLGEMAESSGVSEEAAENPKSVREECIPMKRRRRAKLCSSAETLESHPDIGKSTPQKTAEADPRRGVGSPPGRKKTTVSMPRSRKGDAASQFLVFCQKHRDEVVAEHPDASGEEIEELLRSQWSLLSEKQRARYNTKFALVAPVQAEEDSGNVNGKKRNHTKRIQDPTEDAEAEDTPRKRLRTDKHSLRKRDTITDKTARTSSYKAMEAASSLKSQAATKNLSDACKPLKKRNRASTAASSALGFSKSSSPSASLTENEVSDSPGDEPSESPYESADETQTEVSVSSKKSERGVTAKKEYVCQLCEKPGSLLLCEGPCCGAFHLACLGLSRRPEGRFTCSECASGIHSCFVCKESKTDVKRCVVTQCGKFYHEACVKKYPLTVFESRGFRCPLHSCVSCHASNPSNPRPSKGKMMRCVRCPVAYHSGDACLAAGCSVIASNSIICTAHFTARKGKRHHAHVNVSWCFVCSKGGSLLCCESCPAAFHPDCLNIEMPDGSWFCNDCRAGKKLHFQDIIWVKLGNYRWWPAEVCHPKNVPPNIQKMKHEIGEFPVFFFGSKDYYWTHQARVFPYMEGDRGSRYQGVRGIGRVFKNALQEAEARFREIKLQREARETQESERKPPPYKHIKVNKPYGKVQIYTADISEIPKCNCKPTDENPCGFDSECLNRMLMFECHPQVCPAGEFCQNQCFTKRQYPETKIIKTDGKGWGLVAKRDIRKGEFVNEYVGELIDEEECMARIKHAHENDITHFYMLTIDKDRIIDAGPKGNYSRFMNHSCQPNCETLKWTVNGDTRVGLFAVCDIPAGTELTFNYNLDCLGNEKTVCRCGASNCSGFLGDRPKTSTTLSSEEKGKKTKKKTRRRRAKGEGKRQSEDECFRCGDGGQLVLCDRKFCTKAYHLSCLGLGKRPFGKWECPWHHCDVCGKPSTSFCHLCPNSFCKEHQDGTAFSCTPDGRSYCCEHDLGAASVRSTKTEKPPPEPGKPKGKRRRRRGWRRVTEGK

Row | SMILES | inhibition
1 | Cc1c(CC(=O)N2CCN(C(=O)C3COc4ccccc4O3)CC2)c(=O)oc2c(O)c(O)ccc12 (configuration not stated) | 125% (active)
2 | COc1ccc(C(=O)N2CCCCC2c2cc(C(=O)Nc3ccc(F)c(Cl)c3)no2)cc1 (configuration not stated) | -0.843% (inactive)
3 | COc1ccc(-c2cc(-c3nnc(SCc4ccc([N+](=O)[O-])cc4)n3N)[nH]n2)cc1 | -2.18% (inactive)
4 | COc1cccc(-c2cc(CNC(=O)[C@@H](Cc3ccccc3)NC(=O)[C@H]3O[C@@H](n4cnc(C(N)=O)n4)[C@H](O)[C@@H]3O)no2)c1 | -0.483% (inactive)
5 | CCCCCCCCC(=O)NCCOc1ccccc1 | 1.73% (inactive)
6 | CCc1nc2c(OCCOc3ccccc3)cccn2c1N(C)C(=O)c1cccs1 | -0.996% (inactive)
7 | COC(=O)c1ccccc1N=Nc1c(C)[nH][nH]c1=O | 0.329% (inactive)
8 | COc1cc(C(=S)NC2CCCCC2)ccc1O | 6.51% (inactive)
9 | Fc1ccc2nc(COCc3nc4ccc(F)cc4[nH]3)[nH]c2c1 | -1.4% (inactive)
10 | COc1ccc(S(=O)(=O)N2CCCC(C(=O)NCCCn3ccnc3)C2)cc1OC (configuration not stated) | 57.8% (active)
11 | CC(C)(C)CC(=O)Nc1nc(C(N)Cc2ccc(C(F)(F)F)cc2)cs1 (configuration not stated) | 14% (inactive)
12 | CC1CCN(CCC(=O)Nc2ccccc2)CC1 | 51.1% (active)
13 | COc1ccc(-n2c(SCC(=O)Nc3ccc(C)c(Cl)c3)nc3ccccc3c2=O)cc1 | 5.51% (inactive)
14 | CCC1=[N+]([O-])C(C)(/C(C)=N\O)N(O)C1(C)C (configuration not stated) | 96.5% (active)
15 | c1csc(-c2nnc(SCc3nc4ccccc4[nH]3)o2)c1 | -7.8% (inactive)
16 | O=C(Cn1c(=O)sc2ccccc21)Nc1ccc2c(c1)OCCO2 | 6.04% (inactive)
17 | COC(=O)[C@H](Cc1ccccc1)NC(=O)Nc1ccc(S(N)(=O)=O)cc1 | 59.7% (active)
18 | CCN1CCCC1CNC(=O)c1ccc2c(c1)NC(=O)/C(=C\c1ccccc1F)S2 (configuration not stated) | 21.8% (inactive)
19 | O=C1C(Cl)=C(Oc2ccccc2)C(=O)c2ccccc21 | 101% (active)

Row | SMILES | inhibition
20 | CCCC1CCC2(CCCN2CCOC(=O)NCc2ccccc2)CC1 (configuration not stated) | -1.02% (inactive)
21 | Cc1ccc(S(=O)(=O)N/N=C(\c2ccccc2)C2CC2)cc1 | -5.26% (inactive)
22 | Nn1c(SCC(=O)N2c3ccccc3Sc3ccccc32)nnc1-c1n[nH]c2c1CCC2 | 14.3% (inactive)
23 | Cc1ccc(CSc2nnc(SCC(=O)NN=Cc3cc(Br)ccc3F)s2)cc1 | -1.85% (inactive)
24 | O=C(NC1=CC(=O)c2ccccc2C1=O)c1ccccc1 | 40.2% (inactive)
25 | c1ccc(CNCc2ccc(CNCc3ccccc3)cc2)cc1 | 1.25% (inactive)
26 | COc1cc(C(=O)OCc2ccc([N+](=O)[O-])cc2)cc(OC)c1OC | -0.924% (inactive)
27 | S=C(NCc1ccc2c(c1)OCO2)NCc1ccco1 | 4.85% (inactive)
28 | CCC1(C)N(O)C(C)(C)C(c2ccc(OC)cc2)=[N+]1[O-] (configuration not stated) | -2.21% (inactive)
29 | Cc1cc(C)cc(-c2nnc(SCC(=O)NC3CC3)o2)c1 | 0.103% (inactive)
30 | Cn1ncc2c(NNC(=O)Cc3cccc4ccccc34)ncnc21 | -5.08% (inactive)
31 | Oc1c(C=Nc2cccc3nsnc23)ccc2ccccc12 | 109% (active)
32 | CC(=O)N1CCCN(C2=Nc3ccccc3Sc3ccccc32)CC1 | 0.906% (inactive)
33 | Cc1ccnc(N2CCCC(C(=O)NC3CC3)C2)n1 (configuration not stated) | -1.73% (inactive)
34 | COC(=O)c1c(-c2cccs2)csc1NC(=O)CSc1ncnc2sc(C)c(C)c12 | -3.04% (inactive)
35 | Cc1ccc(-n2c(COc3ccccc3)nnc2SCC(=O)Nc2ccc3c(c2)OCCO3)cc1 | 5.45% (inactive)
36 | C/C(CC(=O)NC(C)(C)C)=N\NC(=O)c1ccco1 | -3.83% (inactive)
37 | O=C(O)c1ccccc1/C=N/Nc1ccc(S(=O)(=O)Nc2ccc(Cl)cc2)cc1[N+](=O)[O-] | 14.9% (inactive)
38 | COCC(C)n1c(SCC(=O)NC2CCCCC2C)nc2ccccc2c1=O (configuration not stated) | 52.7% (active)

Row | SMILES | inhibition
39 | COc1ccc(N2CCN(CCNS(=O)(=O)c3ccc(C(C)(C)C)cc3)CC2)cc1 | 9.53% (inactive)
40 | Nc1nonc1-n1nnc(C(=O)N/N=C/C2CCCCC2)c1-c1ccccc1 | 4.38% (inactive)
41 | Cc1nc([N+](=O)[O-])cn1CC(=O)Nc1ccc2c(c1)OCO2 | -1.66% (inactive)
42 | CC(=O)c1cc(-c2ccccc2)n(CCC(=O)NC2CCCCCC2)c1C | 1.47% (inactive)
43 | CN(C(=O)CN1C(=O)S/C(=C\c2ccccc2F)C1=O)C1CCS(=O)(=O)C1 (configuration not stated) | 71.1% (active)
44 | O=C(NCCCN1CCOCC1)c1cc(-c2cccc(O)c2)on1 | -0.66% (inactive)
45 | O=[N+]([O-])c1ccccc1Nc1ccc(O)cc1 | 81% (active)
46 | COc1ccc(-n2c(SCC(=O)Nc3ccc4c(c3)OCCO4)nnc2-c2ccc(Cl)cc2)cc1 | 3.06% (inactive)
47 | O=C1C=C(NS(=O)(=O)c2ccccc2)C(=O)c2ccccc21 | 16.2% (inactive)
48 | Cc1ccc(CC2(C)C(=O)Nc3ccc(OC(F)(F)F)cc32)cc1 (configuration not stated) | -1.93% (inactive)
49 | O=S(=O)(Nc1ccc(C(O)(C(F)(F)F)C(F)(F)F)cc1)c1ccc(-c2ccccn2)s1 | 11.8% (inactive)
50 | Cc1ccc(NC(=O)c2cc(C)nn2-c2ccccc2)c(C)c1 | -1.54% (inactive)
51 | COc1ccc(-n2c(SCC(=O)NC3CCCC3)nnc2-c2ccncc2)cc1 | 7.3% (inactive)
52 | CCN(CC)S(=O)(=O)c1ccc(N2CCOCC2)c(NC(=O)C2COc3ccccc3O2)c1 (configuration not stated) | -0.001% (inactive)
53 | O=C(CSc1nc2ccccc2nc1N1CCCCC1)N1CCN(S(=O)(=O)c2cccc([N+](=O)[O-])c2)CC1 | -12% (inactive)
54 | CC(=O)NC(=S)NNC(=O)c1ccc(Br)cc1 | -3.53% (inactive)
55 | CCc1nc2ccc(C(=O)NCc3ccc(OC)cc3)cn2c1N(CC)Cc1cccc(Br)c1 | -0.31% (inactive)
56 | Nc1[nH][nH]c(=O)c1N=Nc1ccc2c(c1)OCO2 | 4.47% (inactive)
57 | Cc1ccc(/C=N/NC(=O)c2cc3ccccc3cc2O)o1 | 50% (active)
